Test [1] in a line: ATG_E_Box_CIS: Attagene CIS-FACTORIAL HepG2 Assay for human Enhancer Box (E-box) (AID 2282936). The note with it: HepG2 E-box cis-reporter transcription, actives raise or lower the signal. The method in brief: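 E-box-driven reporter transcripts measured in transiently transfected HepG2 after 24 h exposure: RNA reverse-transcribed, PCR-amplified, fluorescently labelled, digested and resolved by capillary electrophoresis. Gain or loss relative to DMSO.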

The nature of test [2]: ATG_M_61_CIS: Attagene CIS-FACTORIAL HepG2 Assay for M61 Transcription Factor (Internal Marker) (AID 2282937). The note with it: HepG2 Attagene CIS-FACTORIAL M61 internal marker reporter; actives raise or lower the signal. The method in brief: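 Human liver HepG2, transient MRTU transfection (cis promoter elements), 24 h compound. Total RNA → oligo(dT) RT → PCR → FAM label → HpaI → CE. Internal background marker; bidirectional fitting, DMSO = baseline.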

The nature of test [3]: ATG_EGR_CIS: Attagene CIS-FACTORIAL HepG2 Assay for human Early Growth Response 1 (EGR1) (AID 2282938). The conditions noted are these: HepG2 Attagene CIS-FACTORIAL EGR reporter mRNA; actives raise or lower the signal. In short, it runs like this: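 Transient transfection of human HepG2 with multiple cis-regulated reporter units, chemical exposure 24 h, total RNA isolated. Reverse transcription, PCR, fluorescent labelling and capillary electrophoresis quantify reporter transcripts; activity fitted bidirectionally against DMSO.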

Test [4] can be described thus: ATG_M_19_CIS: Attagene CIS-FACTORIAL HepG2 Assay for M19 Transcription Factor (Internal Marker) (AID 2282939). The conditions noted are these: HepG2 Attagene CIS-FACTORIAL M19 internal marker reporter; actives raise or lower the signal. In short, it runs like this:
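HepG2 cells transiently transfected with cis-regulated multiplexed reporter units, dosed 24 h. Reporter mRNA quantified by RT-PCR and capillary electrophoresis; internal background marker fitted bidirectionally versus DMSO.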

Test [5] is described as follows: ATG_ERE_CIS: Attagene CIS-FACTORIAL HepG2 Assay for Estrogen Response Element (ERE) (AID 2282940). The note with it: HepG2 ERE cis-reporter, Attagene RNA transcript; actives raise or lower the signal. The method in brief:
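HepG2 cells transiently transfected with multiplexed cis-element reporter units, measuring endogenous transcription factor activity; ERE reporter mRNA quantified after 24 h exposure by RT-PCR, fluorescent labelling, HpaI digestion and capillary electrophoresis. Bidirectional change versus DMSO.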

Test [6] can be described thus: ATG_Ets_CIS: Attagene CIS-FACTORIAL HepG2 Assay for human Erythroblast Transformation Specific (ETS) (AID 2282941). The conditions noted are these: HepG2 ETS cis-reporter transcription, actives raise or lower the signal. In short, it runs like this: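 Multiplexed reporter transcript profiling: HepG2, 24 h treatment, total RNA to cDNA, PCR, 6-FAM labelling, HpaI cut, capillary electrophoresis. Gain- or loss-of-signal fitted against DMSO.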

Test [7] concerns the target Hepatocyte nuclear factor 3-beta (Homo sapiens) (UniProt Q9Y261). The test can be described thus: ATG_FoxA2_CIS: Attagene CIS-FACTORIAL HepG2 Assay for human Forkhead box A2 (FOXA2) (AID 2282942). The conditions noted are these: HepG2 cis-reporter transcription factor activity, 24 h; actives raise or lower the signal. The method in brief:
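Transient MRTU transfection of HepG2 liver cells; 24 h treatment; total RNA → oligo(dT) RT → PCR → FAM primer extension → HpaI cut → CE. Bidirectional fit vs DMSO.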

Test [8] in a line: ATG_FoxO_CIS: Attagene CIS-FACTORIAL HepG2 Assay for human Forkhead box O (FoxO) (AID 2282943). The conditions noted are these: HepG2 Attagene cis-reporter, FoxO element, mRNA; actives raise or lower the signal. The method in brief: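 Human hepatoma HepG2 cells carry transiently introduced reporter transcription units controlled by cis promoter elements. Chemical treatment lasted 24 h, and mRNA signal was compared with DMSO.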

A short description of test [9]: ATG_GATA_CIS: Attagene CIS-FACTORIAL HepG2 Assay for human GATA Binding Protein (AID 2282944). The note with it: HepG2 GATA cis-element reporter, Attagene multiplex mRNA; actives raise or lower the signal. The method in brief: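 HepG2 cells transiently transfected with multiplexed cis-element reporter units measure endogenous GATA activity; after 24 h compound exposure, reporter mRNA quantified by RT-PCR and capillary electrophoresis. Changes fitted in both directions vs DMSO.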

Test [10] can be described thus: ATG_GLI_CIS: Attagene CIS-FACTORIAL HepG2 Assay for human Zinc Finger Protein GLI1 (AID 2282945). The note with it: HepG2, Attagene cis-factorial reporter mRNA, GLI element; actives raise or lower the signal. The method in brief:
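Bidirectional curve fits relative to DMSO, using reporter mRNA levels from RT-PCR plus capillary electrophoresis. Cells were HepG2 transiently carrying cis-regulated reporter constructs, harvested 24 h after dosing.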

Test [11] is described as follows: ATG_ISRE_CIS: Attagene CIS-FACTORIAL HepG2 Assay for human Interferon Regulatory Factor 1 (IRF1) binding to an Interferon-Stimulated Response Element (ISRE) (AID 2282948). The note with it: HepG2 ISRE cis-reporter (Attagene), mRNA transcription readout; actives raise or lower the signal. In short, it runs like this:
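Signal reflects induction or loss of ISRE-linked reporter mRNA in transiently transfected HepG2 cells after a 24 h treatment, detected by fluorescent RT-PCR fragments on capillary electrophoresis and normalised to DMSO.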

Test [12] can be described thus: ATG_M_32_CIS: Attagene CIS-FACTORIAL HepG2 Assay for M32 Transcription Factor (Internal Marker) (AID 2282949).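 Note: background control marker of the multiplexed CIS panel rather than a real target.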 The conditions noted are these: HepG2 Attagene cis-factorial M32 reporter, mRNA; actives raise or lower the signal. In short, it runs like this: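 HepG2 human liver cells transiently transfected with cis-promoter-driven multiple reporter transcription units, dosed 24 h. Reporter mRNA quantified by RT-PCR, FAM-labelled primer extension, HpaI digest and capillary electrophoresis; bidirectional fit versus DMSO baseline.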

Test [13] in a line: ATG_M_06_CIS: Attagene CIS-FACTORIAL HepG2 Assay for M06 Transcription Factor (Internal Marker) (AID 2282950). The conditions noted are these: HepG2 Attagene CIS-FACTORIAL M06 internal marker reporter; actives raise or lower the signal. In short, it runs like this: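 Internal background marker within multiplexed cis-reporter HepG2 system. Cells transiently transfected, dosed 24 h; reporter mRNA measured by RT-PCR, HpaI digestion and capillary electrophoresis. Bidirectional fit relative to DMSO.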

Test [14] deals with Hepatocyte nuclear factor 6 (Homo sapiens) (UniProt Q9UBC0). The test can be described thus: ATG_HNF6_CIS: Attagene CIS-FACTORIAL HepG2 Assay for human Hepatocyte Nuclear Factor 6 (HNF6) (AID 2282952). The conditions noted are these: HepG2 Attagene cis-factorial HNF6 reporter transcription; actives raise or lower the signal. In short, it runs like this:
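Endogenous factor activity read in transiently transfected HepG2 via promoter-regulated reporter transcripts. RNA harvested 24 h post-dosing, reverse-transcribed, PCR-amplified, FAM-labelled, HpaI-digested and resolved by capillary electrophoresis; fitted in both directions against DMSO.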

Test [15] has as its target Heat shock factor protein 1 (Homo sapiens) (UniProt Q00613). The test is described as follows: ATG_HSE_CIS: Attagene CIS-FACTORIAL HepG2 Assay for human Heat Shock Transcription Factor 1 (HSE) (AID 2282953). The note with it: HepG2 HSE cis-reporter, Attagene RNA transcription; actives raise or lower the signal. In short, it runs like this: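 HepG2 cells transfected with cis-promoter reporter units sensing endogenous transcription factor activity; reporter mRNA quantified 24 h post-dose by RT-PCR and capillary electrophoresis of 6-FAM-labelled products. Bidirectional fitting against DMSO.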

The nature of test [16]: ATG_MRE_CIS: Attagene CIS-FACTORIAL HepG2 Assay for human Metal Responsive Element (MRE) (AID 2282954). The note with it: HepG2 MRE cis-reporter transcription, Attagene multiplex; actives raise or lower the signal. In short, it runs like this: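 Endogenous MRE-dependent transcription read as reporter mRNA in transiently transfected human HepG2 cells at 24 h. RNA reverse-transcribed, PCR-amplified, labelled and resolved by capillary electrophoresis; gain or loss relative to DMSO.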

A short description of test [17]: ATG_PBREM_CIS: Attagene CIS-FACTORIAL HepG2 Assay for human Phenobarbital-responsive Enhancer Module (PBREM) (AID 2282955). The conditions noted are these: HepG2 PBREM cis-reporter, Attagene multiplexed transcription; actives raise or lower the signal. The method in brief: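 Endogenous transcription factors in human liver HepG2 cells drive a PBREM cis-element reporter, whose transcript level after 24 h treatment is quantified by RT-PCR with capillary electrophoresis; activity fitted in both directions against DMSO.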

In test [18] the target is Hypoxia-inducible factor 1-alpha (Homo sapiens) (UniProt Q16665). The test is described as follows: ATG_HIF1a_CIS: Attagene CIS-FACTORIAL HepG2 Assay for human Hypoxia Inducible Factor 1 (HIF1A) (AID 2282951). The note with it: HepG2 Attagene cis-factorial HIF1a reporter transcription; actives raise or lower the signal. The method in brief: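 Transient MRTU transfection of human HepG2 liver cells, 24 h compound treatment, then total RNA isolation, oligo(dT) reverse transcription, PCR amplification, fluorescent labelling and capillary electrophoresis of reporter fragments. Gain or loss relative to DMSO.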
Chain of Hypoxia-inducible factor 1-alpha (Homo sapiens) (Q16665 whole entry, looked up, the tested form may be a part): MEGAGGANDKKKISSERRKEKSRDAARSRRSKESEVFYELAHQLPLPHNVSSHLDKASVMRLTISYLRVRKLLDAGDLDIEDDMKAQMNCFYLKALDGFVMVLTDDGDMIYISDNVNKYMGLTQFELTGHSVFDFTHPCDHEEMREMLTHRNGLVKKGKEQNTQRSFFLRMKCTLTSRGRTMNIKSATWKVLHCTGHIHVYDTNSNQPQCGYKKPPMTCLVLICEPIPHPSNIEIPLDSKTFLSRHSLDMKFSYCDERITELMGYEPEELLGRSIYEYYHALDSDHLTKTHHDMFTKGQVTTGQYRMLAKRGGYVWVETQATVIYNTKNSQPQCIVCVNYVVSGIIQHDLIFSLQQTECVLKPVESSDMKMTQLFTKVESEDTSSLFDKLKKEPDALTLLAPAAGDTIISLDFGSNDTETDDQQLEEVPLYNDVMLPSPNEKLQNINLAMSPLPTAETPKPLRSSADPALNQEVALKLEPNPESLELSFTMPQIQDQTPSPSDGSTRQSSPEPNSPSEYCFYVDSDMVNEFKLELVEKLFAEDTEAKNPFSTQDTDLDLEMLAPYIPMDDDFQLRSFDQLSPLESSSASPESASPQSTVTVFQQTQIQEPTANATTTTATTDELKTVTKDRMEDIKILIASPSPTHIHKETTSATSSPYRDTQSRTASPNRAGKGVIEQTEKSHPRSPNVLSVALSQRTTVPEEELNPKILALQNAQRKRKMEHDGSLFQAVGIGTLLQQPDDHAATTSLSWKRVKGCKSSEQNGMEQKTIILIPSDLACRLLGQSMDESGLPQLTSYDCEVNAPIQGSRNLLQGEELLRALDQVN

Test [19] can be described thus: ATG_GRE_CIS: Attagene CIS-FACTORIAL HepG2 Assay for human Glucocorticoid Response Elements (GRE) (AID 2282947). The conditions noted are these: HepG2 GRE cis-reporter, Attagene multiplex mRNA; actives raise or lower the signal. The method in brief: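 Reporter transcripts read by RT-PCR with capillary electrophoresis fluorescence after a 24 h chemical exposure of HepG2 cells transiently transfected with multiple cis-element reporter units. Gain or loss fitted against DMSO.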

One may read the AC50 as the midpoint of the concentration-response curve, whichever way the signal moves.

Activity calls are given as the source filed them. Rule for the calls: active = hit-call score of the fitted dose curve at least 0.9, where 1 is the maximum; inactive = score below 0.9.

Chain of Hepatocyte nuclear factor 6 (Homo sapiens) (Q9UBC0 whole entry, looked up): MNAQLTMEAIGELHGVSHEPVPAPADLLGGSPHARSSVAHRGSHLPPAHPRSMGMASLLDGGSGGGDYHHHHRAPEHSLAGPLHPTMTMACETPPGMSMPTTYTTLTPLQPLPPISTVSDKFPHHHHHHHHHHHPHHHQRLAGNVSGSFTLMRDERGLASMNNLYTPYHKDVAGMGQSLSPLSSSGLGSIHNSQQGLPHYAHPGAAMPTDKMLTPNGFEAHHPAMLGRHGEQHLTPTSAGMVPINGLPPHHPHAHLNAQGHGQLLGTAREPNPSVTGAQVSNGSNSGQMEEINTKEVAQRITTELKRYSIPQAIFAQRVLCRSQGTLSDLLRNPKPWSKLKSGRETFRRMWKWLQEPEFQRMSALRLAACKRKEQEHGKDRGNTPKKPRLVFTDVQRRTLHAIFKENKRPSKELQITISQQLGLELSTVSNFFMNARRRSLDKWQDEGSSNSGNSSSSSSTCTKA
Chain of Hepatocyte nuclear factor 3-beta (Homo sapiens) (Q9Y261 whole entry, looked up): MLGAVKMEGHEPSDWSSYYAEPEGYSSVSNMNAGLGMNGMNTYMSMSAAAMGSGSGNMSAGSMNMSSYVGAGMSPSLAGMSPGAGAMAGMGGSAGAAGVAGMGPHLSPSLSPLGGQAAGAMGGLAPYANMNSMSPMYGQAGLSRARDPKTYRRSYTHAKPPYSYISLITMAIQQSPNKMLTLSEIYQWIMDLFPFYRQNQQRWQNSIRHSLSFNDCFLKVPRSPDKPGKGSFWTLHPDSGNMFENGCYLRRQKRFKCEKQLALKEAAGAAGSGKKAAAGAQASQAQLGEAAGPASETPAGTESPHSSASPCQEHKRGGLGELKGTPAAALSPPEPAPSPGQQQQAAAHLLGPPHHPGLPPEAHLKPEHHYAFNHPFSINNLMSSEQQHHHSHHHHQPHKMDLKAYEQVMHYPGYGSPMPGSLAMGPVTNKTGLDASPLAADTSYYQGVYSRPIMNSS
Chain of Heat shock factor protein 1 (Homo sapiens) (Q00613 whole entry, looked up): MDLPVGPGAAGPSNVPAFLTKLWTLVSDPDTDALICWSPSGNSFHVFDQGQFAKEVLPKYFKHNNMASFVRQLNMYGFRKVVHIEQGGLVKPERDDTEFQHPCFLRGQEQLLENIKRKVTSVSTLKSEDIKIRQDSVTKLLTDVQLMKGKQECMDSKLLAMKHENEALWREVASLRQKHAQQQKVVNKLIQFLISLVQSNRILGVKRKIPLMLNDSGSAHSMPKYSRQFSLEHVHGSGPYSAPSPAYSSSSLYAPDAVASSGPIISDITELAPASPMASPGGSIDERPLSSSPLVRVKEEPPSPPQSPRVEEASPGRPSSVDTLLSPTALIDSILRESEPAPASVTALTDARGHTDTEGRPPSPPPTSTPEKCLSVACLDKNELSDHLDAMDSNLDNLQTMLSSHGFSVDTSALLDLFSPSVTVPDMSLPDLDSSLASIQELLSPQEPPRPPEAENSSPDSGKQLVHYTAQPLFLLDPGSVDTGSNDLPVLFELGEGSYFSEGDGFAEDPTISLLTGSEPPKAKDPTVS

For the molecule `O=C1OC2(c3cc(Br)c(O)c(Br)c3Oc3c2cc(Br)c(O)c3Br)c2c(Cl)c(Cl)c(Cl)c(Cl)c21`, the outcome in test [1], in test [2], in test [4], in [6], in test [7] and in test [8] was inactive. The call in [9], in test [10], in test [11], in [12], in [13] and in test [14] was inactive. The molecule was classed as inactive in test [15] and in [17]. Moreover, the values for the AC50 in test [3], in [5] and in [16] were 35 µM (active), 18.2 µM (active) and 19.1 µM (active), respectively.

On to `CCCCCCCCCCCCCCCC(=O)OC[C@H](O)[C@H]1OC(=O)C(O)=C1O`, for which the result in test [1], in test [2], in test [3], in test [4], in test [5] and in [6] was inactive. Also, the molecule was classed as inactive in test [8], in test [9], in test [10], in test [11], in test [12] and in [13]. Also, the outcome in test [14] and in [16] was inactive. Further, the AC50 in [7] was 159 µM (active); in test [18], 131 µM (active); in test [15], 24.1 µM (active).

As for `NC(N)=NC(=O)c1nc(Cl)c(N)nc1N`, the result in test [1], in [2], in [3], in test [4], in test [5] and in [6] was inactive. The call in test [7], in test [8], in [9], in [10], in test [19] and in [12] was inactive. In addition, the call in test [14], in test [15], in [16] and in test [17] was inactive. Besides, in [11], the AC50 is 157 µM (active).

Take `C=CC(C)(CCC=C(C)C)OC=O` (centres undefined): the outcome in test [1], in test [2], in test [3], in test [4], in test [5] and in test [6] was inactive. In addition, the molecule was called inactive in test [7], in test [8], in test [9], in test [10], in test [19] and in test [11]. Also, the result in test [12], in test [13], in test [14], in [15], in test [16] and in test [17] was inactive.

For the origin of these results see PubChem BioAssay (EPA / NIEHS).
